PfHsp90 set2: reduces growth (ATP signal) of yeast expressing P. falciparum Hsp90; S. cerevisiae expressing PfHsp90, BacTiter-Glo ATP, 48 h; yeast lacking PDR1 and PDR3 efflux regulators; 310,000 compounds, 0.32% hits; inhibition, % at 9.4 µM;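 active means every replicate shows inhibition above about 80%, whatever the replicate mean, limit read from the data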;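 further: 0% = DMSO neutral controls and 100% = 20 µM radicicol positive controls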
TIM10 inh: inhibits growth of TIM10 yeast strain. S. cerevisiae TIM10 strain growth, BacTiter-Glo luminescence, 24 h. inhibition, % at 10 µM. 330,000 compounds, 1.4% hits;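 active means inhibition of 40% or more at the single tested concentration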;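 further: wild-type TIM10 isogenic control strain grown at permissive 25 °C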
tim10-1 inh: tim10-1 yeast growth inhibition | S. cerevisiae tim10-1 ts strain growth, BacTiter-Glo, 24 h | inhibition, % at 20 µM | 330,000 compounds, 2.2% hits;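 active means inhibition of at least 40%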;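 further: mutant grown at 25 °C; 0% = DMSO wells with yeast and 100% = wells holding no yeast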
tim23-1 inh: tim23-1 yeast growth inhibition. S. cerevisiae tim23-1 growth, BacTiter-Glo luminescence, 24 h. inhibition, % at 20 µM. 330,000 compounds, 1.3% hits. AID 463212;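 active means growth inhibition of the mutant yeast at or above 50%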;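 further: temperature-sensitive mutant grown at 25 °C; plate controls were DMSO-treated mutant yeast for no effect and medium wells lacking yeast for full effect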
SKKanGAS inh: blocks kanamycin growth of S. pyogenes SKKanGAS strain; AID 1662; BacTiter-Glo, 6 h; 300,000 compounds, 1.3% hits; inhibition, % at 7.5 µM;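 active means mean replicate score, as percent of positive control median, at least 50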;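 further: strain carries kanamycin resistance gene driven by streptokinase promoter and grows in 40 µg/ml kanamycin; loss of luminescence reflects streptokinase promoter inhibition or plain growth inhibition; 0% = median of DMSO wells and 100% = positive control at its reference dose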
ATG4B inhibitor: ATG4B (human) cysteine protease inhibition. ATG4B cleavage of LC3-PLA2, NBD-HPC fluorescence, 1 h. Q9Y4P1. inhibition, % at 8.33 µM. 340,000 compounds, 0.51% hits; in the data active means inhibition above about 40%
Target sequence (Q9Y4P1 whole entry, looked up): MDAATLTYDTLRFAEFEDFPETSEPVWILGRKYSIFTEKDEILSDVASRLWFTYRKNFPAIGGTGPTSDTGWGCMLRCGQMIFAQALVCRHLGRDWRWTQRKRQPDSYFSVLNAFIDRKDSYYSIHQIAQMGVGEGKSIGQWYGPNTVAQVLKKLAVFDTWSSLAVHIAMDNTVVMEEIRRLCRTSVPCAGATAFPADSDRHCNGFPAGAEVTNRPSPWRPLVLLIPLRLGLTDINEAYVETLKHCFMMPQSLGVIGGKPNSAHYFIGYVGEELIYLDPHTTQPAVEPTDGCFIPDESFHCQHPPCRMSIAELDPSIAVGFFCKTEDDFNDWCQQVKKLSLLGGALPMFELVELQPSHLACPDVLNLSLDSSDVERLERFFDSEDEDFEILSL
tim10-1 confirm: confirmation of tim10-1 mutant yeast growth inhibitors; shares compounds with tim10-1 inh; S. cerevisiae tim10-1 ts strain growth, BacTiter-Glo, 24 h; inhibition, % at 20 µM; 7,400 compounds, 56% hits;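 active means inhibition of yeast growth at or above a set limit in either of two repeat tests at 20 µM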;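 further: tim10-1 mutant grown at permissive 25 °C to find synthetic lethal compounds; 0% = DMSO yeast wells and 100% = medium wells without yeast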
The depositor's hits bear a star; . = no result given. Most compounds without a hit are left out; they make up all but 4.7% or so of the library.

SMILES | PfHsp90 set2 | TIM10 inh | tim10-1 inh | tim23-1 inh | SKKanGAS inh | ATG4B inhibitor | tim10-1 confirm
C#CCOCCOCCOCCNc1nc(N2CCN(C(=O)CCCCCCCCCCNC(=O)[C@H]([C@@H](C)CC)n3cc(CCCCN=C(N)N)nn3)CC2)nc(N2CCN(C(=O)CCCCCCCCCCNC(=O)[C@H](CCCN=C(N)N)n3cc(C[C@@H](C)CC)nn3)CC2)n1 | . | 4 | 17 | 26 | . | . | .
CCc1cc(-c2n[nH]c(=S)n2-c2ccccc2C)cs1 | -17 | 22 | 42* | 35 | -10 | 7 | 35*
COc1cccc(C2C3=C(CC(C)(C)CC3=O)Nc3cc4c(cc32)OCO4)c1 (stereo not given) | 24 | -14 | 44* | 28 | -5 | 0 | 11
Cc1cc(-c2nn(C)c(=O)c3ccccc23)cc(C)c1O | 11 | 13 | 5 | 4 | 14 | 0 | .
CC1(C)CN=c2s/c(=C\c3ccc(Cl)cc3)c(=O)n2C1 | 33 | 20 | 41* | 19 | 1 | 5 | 27
Clc1ccc(Cn2ncc3c(N4CCCCC4)ncnc32)c(Cl)c1 | 7 | 22 | 43* | 47 | 5 | 0 | 27
COc1cc(-c2cc(-c3ccc(O)cc3)nc(N)c2C#N)ccc1O | 6 | 23 | 15 | 11 | 20 | -16 | .
COc1cccc(/C=N/Nc2ccc(Cl)nn2)c1OC | -26 | 7 | 25 | 2 | -10 | -15 | .
O=C(c1ccc(Br)o1)N(c1ccc(Br)cc1)C1C=CS(=O)(=O)C1 (stereo not given) | -1 | -15 | 7 | 8 | 0 | -2 | .
CCC1CN(C(=O)NCc2ccc(F)cc2)c2cc(C)ccc2O1 (stereo not given) | -42 | 10 | 41* | 21 | 8 | 13 | 24
Cc1ccc(NC(=O)CCN2CCN(C)CC2)cc1 | -5 | -10 | -22 | 6 | -5 | 3 | .
COc1ccc(NC2CCN(C3CC(=O)N(c4ccc(F)c(Cl)c4)C3=O)CC2)cc1 (stereo not given) | 102* | 37 | 54* | 33 | 0 | -21 | 42*
O=C(O)CCC(=O)N1N=C(c2c(-c3ccccc3)c3cc(Cl)ccc3[nH]c2=O)CC1c1ccccc1 (stereo not given) | -8 | 7 | 2 | 13 | 5 | -4 | .
Cc1nn(-c2c(Cl)cc(Cl)cc2Cl)c(=O)c2ccccc12 | 4 | -1 | 14 | 34 | 11 | 7 | .
Clc1ccc(Cn2ncc3c(N4CCCCC4)ncnc32)cc1 | -15 | 12 | 24 | 24 | -4 | -4 | .
COC(=O)c1ccc(OC(=O)CS(=O)c2ccccc2[N+](=O)[O-])cc1 (stereo not given) | -13 | 28 | 55* | 36 | -38 | -3 | 36*
COc1ccc(NC(=O)CSc2cc(C)nc3c(-c4ccccc4)cnn23)cc1 | -29 | -8 | -7 | -11 | -3 | -7 | .
C/C(CC1CC(C)OC1=O)=N\NC(N)=S (stereo not given) | -8 | 8 | 3 | -1 | -3 | -5 | .
Nc1ncc(-c2ccccc2)c(-c2ccc(O)cc2O)n1 | 6 | 3 | 13 | 12 | -5 | 0 | .
Cc1c(C=O)c(C=O)c(C)n1Cc1ccccc1 | -9 | 17 | 42* | 39 | -4 | 2 | 21
COC(=O)CSc1nnc(CNC(=O)c2ccc(S(=O)(=O)N3CCOCC3)cc2)n1C | -17 | -8 | 8 | 6 | -1 | 8 | .
Cc1cc(/C=C2/SC(=S)N(c3cccc(C(F)(F)F)c3)C2=O)c(C)n1-c1cccnc1 | 2 | 30 | 50* | 27 | 10 | -16 | 25
CN(C)CCCN(C(=O)c1ccc(C(=O)c2ccccc2)cc1)c1nc2c(F)cccc2s1 | 6 | 19 | 47* | 18 | -2 | 20 | 13
Cc1ccc(-c2nnc(Nc3ccc(OCC(N)=O)cc3)c3ccccc23)cc1S(N)(=O)=O | 1 | 10 | -11 | -3 | 5 | 33 | .
CCS(=O)(=O)c1ncc(Cl)c(C(=O)Nc2ccc(S(=O)(=O)N3CCC(C)CC3)cc2)n1 | -17 | -14 | 42* | 40 | 9 | 0 | -34
SMILES | PfHsp90 set2 | TIM10 inh | tim10-1 inh | tim23-1 inh | SKKanGAS inh | ATG4B inhibitor | tim10-1 confirm
N#CCSc1nc2c(c(C3CC=CCC3)c1C#N)CCC2 (stereo not given) | -17 | 6 | 47* | 31 | 6 | 10 | 35*
C/C(=N\NC(=O)CC1N=C(Cc2ccccc2)NNC1=O)c1ccc(C)cc1 (stereo not given) | 7 | -7 | 14 | -7 | 4 | -10 | .
COc1ccc(-c2cn(-c3ccc(OC)cc3)c3[n+]2-c2ccccc2CC3)cc1 | -7 | 23 | 53* | 25 | -26 | 4 | 40*
CNC(=O)c1ccc(Nc2nnc(-c3ccc(C)c(S(N)(=O)=O)c3)c3ccccc23)cc1 | 7 | 1 | 17 | 14 | 6 | -7 | .
Oc1c(C=Nc2ccc(Cl)cn2)sc2ccccc12 | -13 | 0 | 6 | -3 | 0 | 35 | .
Cc1ccccc1NC(=O)C1CCCN1S(=O)(=O)c1cccc2cccnc12 (stereo not given) | 11 | 10 | 30 | 34 | 1 | -2 | .
O=C(O)c1ccc(N2C(=O)c3[nH]nc(-c4ccccc4)c3C2c2ccccc2)cc1 (stereo not given) | 24 | 1 | 5 | 7 | -2 | -14 | .
Cc1cccc(C)c1NC(=O)c1cc(-c2ccccn2)nc2ccccc12 | -15 | 18 | 41* | 33 | -4 | -38 | 27
Cc1cc(Cl)cc(Cl)c1OCC(=O)NCc1ccco1 | 58 | 35 | 50* | 49 | -1 | -4 | 40*
COc1ccc(-c2csc(NC(=O)CSCc3c(C)noc3C)n2)cc1OC | -3 | 10 | 16 | 21 | 5 | 1 | .
CN1C[C@@H]2C(c3ccccc3)C3(c4ccccc4)CC2(C3)[C@H]1c1ccccc1 (stereo not given in full) | 0 | 34 | 52* | 23 | 0 | -14 | 32*
Cc1ccccc1N=Nc1c(C)[nH]n(C(N)=S)c1=O | 18 | 31 | 41* | 31 | 0 | -2 | 26
Cn1c2ccccc2c(=O)c2ccc(C#CC3(N)CCCCC3)cc21 | 6 | 27 | 45* | 33 | -1 | -5 | 36*
Cc1nc(NCc2ccccn2)c2c3c(sc2n1)CCCC3 | -51 | 16 | 41* | 39 | 2 | 2 | 41*
CCc1ccc(C(=O)COC(=O)CNC(=O)COc2ccccc2)cc1 | 3 | 16 | 42* | 22 | 0 | 3 | 20
CCc1c(C(=O)N/N=C/c2sccc2C)nnn1-c1nonc1N | -35 | 8 | -24 | 0 | -2 | -5 | .
COc1ccc(Cl)cc1NC(=O)CNc1ccccc1CN(C)C1CCCCC1 | -11 | 17 | 43* | 19 | -4 | 0 | 30*
COc1ccc(-c2cc(=O)n(-c3ccc([N+](=O)[O-])cc3)[nH]2)cc1 | 49 | 29 | 50* | 28 | 25 | 1 | 38*
COc1ccc(NC(=O)CNC(c2ccccc2)c2ccccc2)cc1Cl | 13 | -7 | 28 | 15 | 30 | -12 | .
O=C(Nc1ccc(F)c(Cl)c1)C1CCCC1 | . | 2 | 6 | 33 | -4 | 5 | .

Screening data from PubChem.
